Sampled rows, rich in hits. Any-hit rate of the full collection: about 3.8%.
GALK inhibitor: GALK (human) enzyme inhibition | AID 1347072 | recombinant GALK, Kinase-Glo ATP luminescence, 1 h | P51570 | Potency, µM (titrated, usually from 57.5 µM), hits mostly inhibitors | 44,000 tested, under 10 active
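Reactions with and without enzyme served as controls. GALK at 5 nM phosphorylates 100 uM galactose using 35 uM ATP (HEPES pH 8.0, Mg2+) for 1 h at RT, with luminescence read 10 min after adding Kinase-Glo Plus.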
OvCa metastasis: inhibitors of ovarian cancer cell adhesion and invasion in omental model. SKOV3ip1-GFP adhesion/invasion on 3D omental model, fluorescence. Potency, µM (doses to about 45.8 µM), hits mostly inhibitors. 46,000 tested, 0.1% active. AID 1963576; further: nearly all actives have a fitted effect of over 65% in size
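A 3D layer of primary human omental fibroblasts, mesothelial cells, fibronectin and collagen I, grown 48 hr, received SKOV3ip1-GFP cells in serum-free medium plus compounds at 0.36-46 umol/L. After 2 hr RT and 16 hr 37 C, fixed adherent GFP cells were counted; normalized to DMSO and tomatine.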
NTMT1 inhibitor: NTMT1 methyltransferase inhibition; NTMT1 MTase-Glo SAH luminescence, purified enzyme; Q9BV86; AID 1645870; 59,000 tested, 2.5% active; Potency, µM (titrated, usually from 114 µM), hits mostly inhibitors; further: nearly all actives have a fitted effect of over 65% in size
Target sequence (Q9BV86 whole entry, looked up): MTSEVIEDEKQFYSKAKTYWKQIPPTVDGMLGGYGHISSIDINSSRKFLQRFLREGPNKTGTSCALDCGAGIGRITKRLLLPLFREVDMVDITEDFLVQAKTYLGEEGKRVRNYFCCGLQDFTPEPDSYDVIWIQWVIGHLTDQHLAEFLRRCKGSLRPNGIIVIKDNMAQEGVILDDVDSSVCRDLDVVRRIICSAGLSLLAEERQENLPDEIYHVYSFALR
B2AR arrestin ag: ADRB2 beta-arrestin recruitment; P07550; HTLA Tango cells, beta-arrestin recruitment, luciferase luminescence, 18 h; Potency, µM (highest dose often 46.1 µM), actives largely listed as activators; 44,000 tested, under 10 active
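Ligand-induced beta-arrestin recruitment to recombinant beta2-AR is measured via a tTA-driven luciferase reporter in Tango cells after 18 hr compound exposure at 37 degrees C. Concentrations span up to 46 microM.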
DRV1 agonist: GPR32 (DRV1) agonism, beta-arrestin recruitment | O75388 | CHO-K1 GPR32 beta-arrestin PathHunter luminescence, 90 min; zero percent set by DMSO-only wells | activation, % at 76.9 µM | 48,000 tested, 2.5% active;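 active means activation of at least 60% and not above a set upper limit, about 1 call in 100 departs from these limits; inconclusive means activation of 40% to 60%, or above that upper limit; inactive means activation under 40%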
Target sequence (O75388 whole entry, looked up): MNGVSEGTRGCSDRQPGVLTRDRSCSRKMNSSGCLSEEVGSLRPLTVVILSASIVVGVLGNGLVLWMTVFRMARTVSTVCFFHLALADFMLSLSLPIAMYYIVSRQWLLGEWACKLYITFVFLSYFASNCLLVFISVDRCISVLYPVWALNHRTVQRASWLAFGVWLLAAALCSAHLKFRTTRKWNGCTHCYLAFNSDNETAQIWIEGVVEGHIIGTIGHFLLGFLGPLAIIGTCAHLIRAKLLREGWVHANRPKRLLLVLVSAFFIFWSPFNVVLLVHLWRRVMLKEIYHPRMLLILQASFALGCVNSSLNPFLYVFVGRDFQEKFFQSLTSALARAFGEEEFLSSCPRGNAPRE
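Cells are plated overnight, treated with compounds in DMSO for 90 minutes at 37 °C, and developed with PathHunter detection reagent for 1 hour before luminescence is read; signal reflects beta-arrestin binding to GPR32 in engineered CHO-K1 cells.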
TSG101-PTAP inh: inhibitors of HIV-1 PTAP binding to human TSG101, validation; Q99816; AID 1347069; Potency, µM (top dose mostly 115 µM), actives largely listed as inhibitors; Fluorescence polarization, FITC-PTAP peptide/Tsg101, 20 min; 44,000 tested, under 10 active
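Compounds pinned into 10 uM Tsg101 binding domain, then 50 nM FITC-PTAP peptide added in pH 7.5 HEPES buffer; FP read after 20 min, room temperature. Total S+P intensity flags fluorescent compounds; active cut-off <25 µM, efficacy <60%.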
A number is an active result; . = inactive; ? = inconclusive; / = no result given; ! = not confirmed by another sample. Unless noted, the call rests on the fitted dose curve; in most records, active means well fitted curve in the direction sought with a large enough effect; inconclusive means small, poorly fitted or top-dose-only effect, or another doubt; inactive means no such curve, though single readings can be large; an effect the other way counts as inactive or inconclusive.

SMILES | GALK inhibitor | OvCa metastasis | NTMT1 inhibitor | B2AR arrestin ag | DRV1 agonist | TSG101-PTAP inh
O=C1Nc2ccc(S(=O)(=O)Nc3ccccc3O)c3cccc1c23 | . | . | . | . | . | .
Cc1noc(C)c1S(=O)(=O)Nc1ccc(C(=O)Nc2ccc(C(C)C)cc2)cc1 | . | . | . | . | 91 | .
O=C(CC(c1ccccc1)c1cc(Br)ccc1O)NCC1(c2ccccc2)CCCC1 (stereo unspecified) | . | ? | / | . | 108 | .
COC(=O)c1ccc(NC(=O)CN(CCc2ccccc2)S(=O)(=O)c2ccc(OC)cc2)cc1 | . | . | ? | . | . | .
CCCC(=O)c1cc(O)c(O)cc1O | / | / | 40µM | / | . | /
Cc1cc2n(n1)CCCN2C(=O)Nc1ccc(F)c(Cl)c1 | . | . | . | . | . | .
CCOC(=O)CC(NC(=O)Cn1nnc(-c2ccc(Cl)cc2)n1)c1ccc(OC)cc1 (stereo unspecified) | . | . | . | . | . | .
Cc1noc(Cn2c(=O)c3ccccc3n(CC(=O)Nc3ccc(Cl)cc3)c2=O)n1 | . | . | . | . | . | .
CCC(=O)Oc1ccc(-c2nc3ccccc3c(=O)o2)cc1 | . | . | ? | . | . | .
OC1(c2ccc(Cl)c(C(F)(F)F)c2)CCN(CCCC(c2ccc(F)cc2)c2ccc(F)cc2)CC1 | / | / | . | / | 64.5 | /
COc1cccc(NC(=O)CN(CCc2ccccc2)S(=O)(=O)c2ccc(Cl)cc2)c1 | . | . | 2.5µM | . | . | .
c1ccc2c(c1)CCc1ccccc1N2 | / | / | ? | / | 119 | /
CCOC(=O)C1CCN(S(=O)(=O)c2cc(-c3cc(C)no3)ccc2OC)CC1 | . | . | 89µM | . | . | .
O=C(Nc1cc(Cl)ccc1Cl)c1cc(S(=O)(=O)NCCc2ccccc2)ccc1F | . | . | . | . | . | .
C[C@@H]1C(=O)O[C@H]2CC34[C@H]5C[C@@H](C(C)(C)C)C36[C@@H](OC(=O)[C@@H]6O)O[C@@]4(C(=O)O5)[C@]21O (stereo partly specified) | / | / | . | / | / | /
CCC(=O)N1CCc2cc(S(=O)(=O)CCC(=O)Nc3ccc(Cl)c(C(F)(F)F)c3)ccc21 | . | . | . | . | 88.1 | .
O=C(NCc1ccc(F)cc1)c1c2c(nc3ccccc13)C(=O)N(C1CCCCC1)C2 | . | . | . | ? | . | .
O=C1NC(=O)/C(=C/c2ccc3nccnc3c2)S1 | / | / | . | / | . | /
COc1cc2ncnc(Nc3cccc(Br)c3)c2cc1OC | / | . | 16µM | / | / | /
O=C(c1cc2c(=O)oc3ccccc3c2s1)N1CCN(c2ccccc2)CC1 | . | . | . | . | . | .
Cc1cc(C)cc(NC(=O)Cn2c(=O)n(-c3ccc(C)c(C)c3)c(=O)c3oc4ccccc4c32)c1 | . | . | . | . | . | .
COc1cc(OC2CCN(C)CC2)ccc1Nc1ncc2c(n1)n(C1CCCC1)c(=O)n2C | / | . | . | / | / | /
O=S(=O)(Nc1nc2n(n1)C(c1ccc(F)cc1)C=C(c1ccc(Cl)cc1)N2)c1ccccc1 (stereo unspecified) | . | . | . | . | 95 | .
O=C(Nc1ccc2oc(-c3cccnc3)nc2c1)c1ccc(-c2cccc(Cl)c2)o1 | . | . | 25.1µM | . | . | .
CC(=O)Nc1sc2c(c1-c1ccc3nc[nH]c3c1)CCNC2 | / | / | 50.1µM | / | / | /
SMILES | GALK inhibitor | OvCa metastasis | NTMT1 inhibitor | B2AR arrestin ag | DRV1 agonist | TSG101-PTAP inh
CN1CCN(c2ccc(Nc3ncc4cc(C#N)c(=O)n(C5CCCC5)c4n3)cc2)CC1 | / | / | . | / | / | /
CCN(C(=O)c1noc2c1COc1ccc(C)cc1-2)c1cccc(C)c1 | . | . | . | . | . | .
O=C(Nc1ccc2oc(-c3cccnc3)nc2c1)c1ccc(-c2ccc(Cl)cc2)o1 | . | . | ? | . | . | .
OCc1ccccn1 | / | / | . | / | . | /
CCC1CCCCN1CCCNC(=O)c1cn(C)c2ccc(S(=O)(=O)N(C)C3CCCCC3)cc2c1=O (stereo unspecified) | . | . | . | . | . | .
Cc1ccc(NC(=O)c2ccc3snnc3c2)cc1Cl | . | . | . | . | 95.1 | .
Cc1ccccc1-c1nc(CN2CCCC(C(=O)NCc3ccc(Cl)cc3)C2)c(C)o1 (stereo unspecified) | . | . | . | . | . | .
CCc1ccc2[nH]cc(S(=O)(=O)c3ccc(C(C)C)cc3)c(=O)c2c1 | . | . | . | . | 65 | .
Cc1noc(C)c1S(=O)(=O)Nc1ccc(C(=O)Nc2ccc(Br)cc2)cc1 | . | . | . | . | 95 | .
COc1cc2c(cc1O)CC[C@@H]1[C@@H]2CC[C@]2(C)[C@@H](O)CC[C@@H]12 | / | / | 35.5µM | / | . | /
Cc1ccc(CNC(=O)Cn2c(=O)n(Cc3ccccc3)c(=O)c3c2c2cc(C)ccc2n3C)cc1 | . | . | . | . | . | .
CN1C(=O)Cc2cc(S(=O)(=O)CCC(=O)Nc3ccc(Cl)c(C(F)(F)F)c3)ccc21 | . | . | . | . | . | .
Cc1oc(-c2cccc(Cl)c2)nc1CN1CCCC(C(=O)NCc2ccc(F)cc2)C1 (stereo unspecified) | . | . | ? | . | 70.5 | .
O=C(Cn1c(=O)oc2cc(S(=O)(=O)NCc3ccccc3)ccc21)NCc1ccc(F)cc1 | . | . | . | . | 111 | .
CCn1c(CN2CCCCC2)nc2cc(NC(=O)c3ccc([N+](=O)[O-])cc3)ccc21 | . | . | . | . | 70.5 | .
CCc1ccccc1N1C(=O)N(Cc2cccc(Cl)c2)c2ccccc2S1(=O)=O | . | . | 89µM | . | . | .
CC(C)c1ccc(NS(=O)(=O)c2ccc3nc(-c4ccccc4)[nH]c3c2)cc1 | . | . | . | . | 110 | .
CCOc1cc(C)c(C(C)C)cc1S(=O)(=O)n1ccnc1CC | . | . | . | . | . | .
COc1ccc(CCNC(=O)CCc2c(C)c3cc4c(C)coc4cc3oc2=O)cc1 | . | . | / | . | . | .
O=C(C1CCCN(S(=O)(=O)c2ccc(Br)s2)C1)N1CCN(c2cccc(Cl)c2)CC1 (stereo unspecified) | . | . | . | . | . | .
COc1cc(NC(=O)c2cc3ccccn3n2)cc(OC)c1OC | . | . | / | . | . | .
